Results on 40 compounds are retold here after ChEMBL document CHEMBL3988442, “University of Dundee, Small-Polar-MMV Screening Library” (2021).

The experiment concerns the target T1, Aspartate--tRNA(Asp/Asn) ligase (Mycobacterium tuberculosis (strain ATCC 25618 / H37Rv)) (UniProt P9WFW3).
T1 sequence (whole entry): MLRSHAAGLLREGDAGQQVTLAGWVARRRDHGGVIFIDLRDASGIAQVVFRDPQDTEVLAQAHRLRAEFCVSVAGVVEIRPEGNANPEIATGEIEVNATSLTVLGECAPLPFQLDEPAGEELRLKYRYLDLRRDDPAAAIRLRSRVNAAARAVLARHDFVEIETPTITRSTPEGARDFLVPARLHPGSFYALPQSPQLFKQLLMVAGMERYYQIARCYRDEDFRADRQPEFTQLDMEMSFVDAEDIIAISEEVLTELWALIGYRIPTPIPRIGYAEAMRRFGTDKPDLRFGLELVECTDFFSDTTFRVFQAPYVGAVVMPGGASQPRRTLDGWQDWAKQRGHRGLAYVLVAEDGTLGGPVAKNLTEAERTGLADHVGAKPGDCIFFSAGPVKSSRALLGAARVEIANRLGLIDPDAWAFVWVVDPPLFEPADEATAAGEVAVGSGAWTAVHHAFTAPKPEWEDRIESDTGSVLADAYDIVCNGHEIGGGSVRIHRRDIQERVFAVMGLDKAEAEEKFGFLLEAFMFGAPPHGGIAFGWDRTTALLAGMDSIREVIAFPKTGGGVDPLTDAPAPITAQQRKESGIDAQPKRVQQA
Kind of experiment: Assay for Asp RNA synthetase-1 from Mycobacterium tuberculosis. Also noted: scale not given: in the data most compounds retested in dose-response had high values. Conditions: 30 µM. Format: functional.
With `CC(C)Sc1nnc(CCNC(=O)OC(C)(C)C)o1`, the Percent Effect was -0.987%.
For `COc1ccc(C(=O)N2CCCC(CNS(C)(=O)=O)C2)cc1F` (stereo not given) the value was 1.03%; for `O=C1CC2(CCN(CCO)CC2)CN1Cc1cc(F)cc(F)c1`, -2.67%.
For `CC(C)c1nc(CN(C)C2CCN(CC(F)(F)F)C2)no1` (stereo not given) the value was 8.54%; for `Cc1ccc(N2CCCC(NCc3ccncc3)C2)nn1` (stereo not given), 0.131%.
On to `COc1cccc(-n2nnc(C(=O)N3CCNC(=O)C3)c2C)c1`, for which the Percent Effect is -6.06%.
The value for `C=C(C)CN(Cc1cccc(O)c1)C1CCC(O)CC1` (stereo not given) was 5.8%.
The value for `CCOCCCNC(=O)c1nn(CC)cc1Cl` was -5.87%; that for `Cc1nc(C)c(CC(=O)N2C[C@H]3CC[C@@H]2CN(C(=O)N(C)C)C3)c(=O)[nH]1` was 0.0987%; that for `COc1cccc(C(=O)NCCCN2CCc3ccccc3C2)c1OC` was -2.13%.
For `O=C(Nc1cccc(Cl)c1)c1nn(C2CCS(=O)(=O)C2)c2c1CCCC2` (stereo not given) the value was 6.98%.
For `CN(CCCc1ccccc1)Cc1nc2c(cnn2C)c(=O)[nH]1`, the Percent Effect was found to be 1.38%.
Consider `COc1cccc2c1OCC(CNC(=O)CSc1nc(N)n[nH]1)C2` (stereo not given), for which the Percent Effect stood at 2.1%.
For the compound `COCCNC(=O)CN1CCN(c2nc(C)cs2)C(C)C1` (stereo not given), the Percent Effect was -0.728%.
For `Cc1ccc2cc(CNCCCO)c(=O)[nH]c2c1` the value was -1.41%; for `Cc1ncccc1OC1(C(=O)NCCNc2ccccc2)CCNCC1`, -0.792%.
In the case of `O=C(Nc1cccc(CNCc2cccs2)c1)C1CCCC1`, the Percent Effect came out at 1.74%.
On to `c1ccc(-c2noc(CNC3CCc4ncnn4C3)n2)nc1` (stereo not given), for which the Percent Effect worked out at 0.903%.
Consider `COc1ccc(F)cc1C(C)NC(=O)Nc1nnc(C)s1` (stereo not given), for which the Percent Effect was -0.889%.
The value for `OCCC1CN(C2CCC2)CCN1C1CCCC1` (stereo not given) was -1.5%.
The value for `CC(C)C(C(=O)N1CCC(N(C)c2cccnn2)CC1)n1cncn1` (stereo not given) was -3.21%; that for `COc1cccc(N2CCN(CCC(=O)NC3CCCC3)CC2)c1` was 1.95%.
For `O=C(COCC1CC1)N1CCCC(n2cncn2)C1` (stereo not given) the value was -4.03%.
Regarding `Cn1cc(CN2CCCN(C(=O)c3cc[nH]n3)CC2)cn1`, the Percent Effect was -4.23%.
For `O=C(c1ccc(NC2CC2)nc1)N1CCCC(n2cccn2)C1` (stereo not given) the value was -1.7%; for `O=C(c1ccc[nH]1)N1CCn2cc(CN3CCCC3)nc2C1`, -2.37%.
For the compound `Cc1nn(C)c(Cl)c1CNCc1cccnc1N1CCOCC1`, the Percent Effect is -7.19%.
The value for `CC(C)c1noc(CCC(=O)NC(C)c2nnc3n2CCCCC3)n1` (stereo not given) was 0.353%; that for `c1coc(CN2C[C@H](OCC3CCOCC3)[C@H]3COC[C@H]32)c1` was 1.73%.
The value for `CN(c1ccc(F)c(F)c1)S(=O)(=O)c1cc(C(=O)O)cs1` was 1.3%; that for `COCCn1cc(C(=O)N2CCCC2c2cccc(F)c2)ccc1=O` (stereo not given) was 0.301%.
Turning to `CC1CCN(C(=O)c2ccn(COc3ccc(F)cc3)n2)CC1`, the Percent Effect is 9.51%.
For `CC(=O)N1CCCC1c1cccc(Cc2ccccc2F)n1` (stereo not given), the Percent Effect was -0.134%.
For the compound `CN(C)C(=O)CCC(=O)NCc1cccnc1-n1cnc2ccccc21`, the Percent Effect was -3.48%.
As for `CCN(Cc1cccc2c1OCO2)C(=O)NC1CC1`, the Percent Effect was -0.162%.
Regarding `Cc1cccc(-c2ccc(C(=O)NCCN(C)C3CC3)c(=O)[nH]2)c1`, the Percent Effect was 4.25%.
The value for `c1ccc(Cn2cccn2)c(CNCC2CNc3ccnn3C2)c1` (stereo not given) was 1.88%; that for `O=C(NCc1nncn1-c1ccccc1)C1CC(=O)N(CC2CC2)C1` (stereo not given) was -2.56%.
Turning to `Cc1cc(C)c2cc(CNCc3ccccc3)c3nn(C)c(=O)n3c2c1`, the Percent Effect is -2.43%.
For `CC(C)c1cc(N2CCC(N)CC2)n2nccc2n1` the value was -0.232%.
